Experimental data as given in PubChem BioAssay AID1347146 (National Center for Advancing Translational Sciences (NCATS), 2019).
Values joined by “and” are separate entries in the source; they are usually repeats but may differ in a detail not shown here. Equal values may be shown once. Results filed as inconclusive are left out. Values without a mark were called inactive. Active and inactive are the calls of the source. The call rests on the fitted dose curve; in most records, active means well fitted inhibition curve with a large enough effect; inconclusive means small, poorly fitted or top-dose-only effect; inactive means no such curve, though single readings can be large or run the other way.

What follows are compounds tested against Nicotinamide N-methyltransferase (Homo sapiens) (UniProt P40261) (assay: qHTS Assay for Inhibitors of N-terminal methyltransferase 1 (NTMT1): NNMT MTaseGlo counterscreen assay). Conditions: NNMT enzyme, MTase-Glo luminescence counterscreen; series mostly up to 57.1 µM; activity change, negative = inhibition: at the top concentration.
Nicotinamide N-methyltransferase (Homo sapiens), sequence (P40261 whole entry, looked up): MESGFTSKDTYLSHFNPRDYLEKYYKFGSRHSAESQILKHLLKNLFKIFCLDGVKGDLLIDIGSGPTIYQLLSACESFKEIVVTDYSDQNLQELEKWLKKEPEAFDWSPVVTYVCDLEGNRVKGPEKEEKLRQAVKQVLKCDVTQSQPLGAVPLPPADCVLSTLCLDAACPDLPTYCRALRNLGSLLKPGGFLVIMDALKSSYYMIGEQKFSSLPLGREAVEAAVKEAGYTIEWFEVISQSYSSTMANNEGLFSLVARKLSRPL
From the text: Assay Submitter (PI): Rong Huang Ph.D, Purdue University, West Lafayette, IN 47907
The N-terminal methytransferase 1 is the first methyltransferase that methylates protein alpha-N-amines and plays an important role in regulating cell mitosis, chromatin interactions and DNA repair. It is observed to be over-expressed in various cancer patient tissues like malignant melanoma and colorectal cancer tissues. Knockdown of NTMT1 in cancer cells causes cell mitotic defects and enhances sensitivity to DNA damaging chemotherapeutics. […] These critical cellular processes in which NTMT1 is implicated, coupled with emerging links to cellular dysfunction, strengthen the inference that NTMT1 is a compelling novel anticancer target. Progress have been made in understanding the molecular properties of NTMT1 and the biological consequences of protein alpha-N-terminal methylation, but there are no specific small molecule probes available for NTMT1 to fully characterize its MTase activity. To address this unmet need, a panel of assay is created and established to enable quantitative high-throughput screening (qHTS) for novel, potent, and selective small molecule NTMT1 inhibitors. Two orthogonal qHTS that use different reagents (ThioGlo vs. MTaseGlo) are developed for primary robotic screening against the NCATS chemical library of more than 400,000 small molecules. Identified inhibitors are reacquired, validated, and further characterized.
MTaseGlo Assay is a luminescence screen that measure the activity of methyltransferases based on the reaction product S-adenosyl homocysteine (SAH). The substrate SAM is converted to SAH upon enzyme activation. MTase-Glo reagent and detection solution convert SAH to ATP and measure the light from the luciferase reaction. Nicotinamide N-methyltransferase (NNMT) is a cystolic enzyme that catalyzes the transfer of a methyl group from the co-factor SAM onto the substrate, nicotinamide (NA) to form 1-methyl-nicotinamide (MNA) and SAH. NNMT MTaseGlo assay is used as a counterscreen to evaluate selectivity of identified inhibitors.
Early Translation Branch (ETB)
National Center for Advancing Translational Sciences (NCATS)
National Institute of Health (NIH)
NNMT enzyme, SAM, NA, and control is provided by the Huang laboratory.
In brief, 3 µL of enzyme mixture (final concentrations of 125 nM and 100 µM for NNMT and SAM, respectively) into all wells of a 1,536-well solid-bottom white plate (Greiner Bio One, Monroe, NC). 23 nL of DMSO or compound (final concentration range 234 nM to 143 microM) was transferred via Wako Pin-tool (Wako Automation, Richmond, VA) and incubated (RT) for ~15 minutes. Next, 1 µL of substrate (final concentration 1 µM NA) or buffer was dispensed, and the reaction proceeded for 30 minutes (RT, protected from light) followed by a 1 microL addition of [5X] MTase-Glo Reagent(R). Samples were incubated (RT, protected from light) for 30 minutes to allow for SAH to be converted to ADP, followed by a 5 microL addition of [1X] MTase-Glo Detection Solution(R) to allow for ADP to be converted to ATP, which was then detected with a luciferase reaction. Samples were centrifuged for 15 seconds at 1,000 RPM's, followed by a RT incubation for 30 minutes. Plates were then read using Luminescence optics on a ViewLux detector. Data were normalized to no-enzyme (0% activity) and no-inhibitor (DMSO; 100%) controls, and the resulting percent inhibition data were fitted to a 4-parameter Hill equation using Graphpad Prism.
Potency means the concentration at half of the fitted maximal effect.

Compound | activity change, negative = inhibition | Potency
COc1cc(/C=C(\C#N)C(=O)Nc2nnc(C(F)(F)F)s2)ccc1OCc1ccc(C(F)(F)F)cc1C(F)(F)F | -13.8% | 
N#CC(C#N)=C(N)/C(C#N)=C/c1ccc(O)cc1 | -11% | 
CC(C)(C)c1ccc(S(=O)(=O)/C=C\C#N)cc1 |  | 11.2 µM (active)
N=C(N)c1ccc(OCCCCCOc2ccc(C(=N)N)cc2)cc1 (tested in a mixture with another compound) | -16.6% | 
Nc1nc(Cl)nc2c1ncn2[C@@H]1O[C@H](CO)[C@@H](O)[C@@H]1F | -14.4% [at 114 µM] | 
Nc1nc2ccc(Cl)cc2c2nc(-c3ccco3)nn12 | -8.24% | 
O=c1c(O)c(-c2ccc(O)c(O)c2)oc2cc(O)cc(O)c12 |  | inactive
C[C@H](Cc1ccc(O)c(O)c1)[C@@H](C)Cc1ccc(O)c(O)c1 |  | 22.4 µM (active) and 25.1 µM (active)
Nc1nc(=S)c2ncn([C@@H]3O[C@H](CO)[C@@H](O)[C@H]3O)c2[nH]1 | -12.2% [at 38.3 µM] | 
COc1ccccc1CNCCCCCCNCCCCCCCCNCCCCCCNCc1ccccc1OC | -15.9% | 
COc1cc2c(NC3CCN(C(C)C)CC3)nc(N3CCCN(c4ccccc4)CC3)nc2cc1OCCCN1CCCC1 | -4.98% | 
COc1cc2nc(N3CCCN(C)CC3)nc(N3CCN(C)CC3)c2cc1OC | -10.6% | 
COc1cccc(OC)c1OCCNCC1CSc2ccccc2O1 (stereo not given) | -11.3% | 
COc1ccc(C(=O)/C(Cc2cc(OC)c(OC)c(OC)c2)=C(\C(=O)O)c2ccc3c(c2)OCO3)cc1 | -17.5% | 
Cc1cc(O)c2c(c1)C(=O)c1cc(O)cc(O)c1C2=O | -12.1% | 
COc1cc(CNC(=O)CCCCCCC(C)C)ccc1O | -12.2% | 
CC(C)NC[C@@H](O)c1ccc(O)c(O)c1 | -5.82% | 
CCNC(=O)[C@H]1O[C@H](n2cnc3c(N)nc(NCCc4ccc(CCC(=O)O)cc4)nc32)[C@@H](O)[C@@H]1O | -13.3% | 
Oc1cc2c(cc1O)C(c1ccccc1)CNCC2 (stereo not given) | -11.2% | 
CN(C)c1ccc(/C=C2\C(=O)Nc3ccccc32)cc1 |  | 10 µM (active)

Compound | activity change, negative = inhibition | Potency
C[N+]1(C)CCC(OC(=O)C(c2ccccc2)c2ccccc2)CC1 | -7.96% | 
CCN(CC)CCNC(=O)c1c(C)[nH]c(/C=C2\C(=O)Nc3ccc(F)cc32)c1C | -14.6% | 
NC(Cc1c[nH]c2ccc(O)cc12)C(=O)O (stereo not given) | -8.98% | 
CCCc1cc(C)[nH]c(=O)c1CNC(=O)c1cc(-c2ccc(N3CCN(C(C)C)CC3)nc2)cc2c1cnn2C(C)C | -18% | 
C=CCN1CCc2c(cc(O)c(O)c2Cl)C(c2ccccc2)C1 (stereo not given) | -10.9% | 
NC[C@@H]1O[C@H](C23CC4CC(CC(C4)C2)C3)Cc2c1ccc(O)c2O | -13.5% | 
c1cc(CN2CCCCC2)cc(OCCCNc2nc3ccccc3s2)c1 | -18.2% | 
CCCCNc1ccc(C(=O)OCCN(C)C)cc1 | -6.3% | 
Cc1cccc(/C=C/c2ccccc2)n1 | -14.2% | 
Nc1[nH]c(=O)nc2c1ncn2C1OC(CO)C(O)C1O (stereo not given) | -17% | 
C=Cc1c(C)c2cc3[nH]c(cc4nc(cc5nc(cc1[nH]2)C(C)=C5CCC(=O)O)C(CCC(=O)O)=C4C)c(C)c3C=C | -14.1% | 
COc1cc2c(NC3CCN(CC4CCCCC4)CC3)nc(N3CCCCC3)nc2cc1OCCCN1CCCCC1 | -2.71% | 
O=C1c2c(O)cc(O)cc2OC(c2ccc(O)c(O)c2)C1O (stereo not given) | -6.75% | 
Cn1ncc(S(=O)(=O)Cc2ccccc2)c(Br)c1=O | -13.1% | 
Cc1c(OCC(F)(F)F)ccnc1CS(=O)c1nc2ccccc2[nH]1 (stereo not given) | -12.3% | 
Nc1nc(Cl)nc2c1ncn2[C@@H]1O[C@H](COP(=O)(O)OP(=O)(O)OP(=O)(O)O)[C@@H](O)[C@H]1O | 30.3% | 
Nc1ncnc2c1[nH]c(=S)n2C1OC(CO)C(O)C1O (stereo not given) | 25.9% | 
CN(C)[C@@H]1C(=O)C(C(N)=O)=C(O)[C@@]2(O)C(=O)C3=C(O)c4c(O)ccc(Cl)c4[C@@H](O)[C@H]3C[C@@H]12 | -21.8% | 
C#CCN(C)CCCOc1ccc(Cl)cc1Cl | -13.2% | 
Nc1ncnc2c1ncn2[C@@H]1O[C@H](COP(=O)(O)OP(=O)(O)OC[C@H]2OC(O)[C@H](O)[C@@H]2O)[C@@H](O)[C@H]1O (stereo not given in full) | 326% | 
